Source: PubChem BioAssay AID2314 (National Center for Advancing Translational Sciences (NCATS), 2010)
Where “and” joins values, the source holds several entries; their conditions need not be identical. Identical values can stand only once. In all, about 300,000 compounds went through this assay and about 37,000 (12%) were called active. Rule as the data show it: active = max response mostly above about 13% (no sharp cut-off); inactive = mostly below about 14%. Only a selection was taken, and actives are over-represented in it overall.

Test: Cycloheximide Counterscreen for Small Molecule Inhibitors of Shiga Toxin; also: read at 38.3 µM for the half of the compounds with a filed dose; 0% is about no effect
Settings: cell reporter, cycloheximide protein synthesis inhibition counterscreen; active compounds read high

| SMILES | max response |
| --- | --- |
| O=C(OCC(O)C(O)COC(=O)c1ccccc1)c1ccccc1 (configuration not stated) | -1.94% (inactive) |
| O=c1c2c(-c3ccccc3)ccnc2[nH]n1-c1ccccc1 | 9.85% (inactive) |
| COc1ccc(-n2nnc3c(=O)n(CC(=O)OCc4ccccc4)cnc32)cc1 | 0.544% (inactive) |
| Cc1ccccc1-n1nnc2c(=O)oc3ccccc3c21 | -0.308% (inactive) |
| CCN(C(=O)c1ccc(Br)cc1)c1ccccc1 | -3.18% (inactive) |
| CCOc1ncccc1C(=O)OCc1cn2cc(Cl)ccc2n1 | 9.62% (inactive) |
| CCc1ccc(OCC(=O)OC(C)C(=O)NC2CC2)cc1 (configuration not stated) | -3.17% (inactive) |
| C=CCN(CC=C)S(=O)(=O)c1ccc(C(=O)Nc2nc3c(s2)CCc2ccccc2-3)cc1 | -6.15% (inactive) |
| Cc1ccc(Cl)c(OCC(=O)NN2CCN(C)CC2)c1 | -2.49% (inactive) |
| O=C(CCC(=O)N/N=C/c1ccc(Br)o1)N/N=C/c1ccc(Br)o1 | -1.8% (inactive) |
| CCN1C(=NCCc2cccnc2)N[C@@H](c2ccccc2)C(C(=O)OC)=C1C | 1.37% (inactive) and -1.46% (inactive) |
| CCc1ccc(NC(=O)CC2C(=O)NCCN2C(=S)Nc2ccccc2)cc1 (configuration not stated) | 5.14% (inactive) |
| N#C/C(=C\c1ccc(-c2cccc([N+](=O)[O-])c2)o1)C(=O)NCCN1CCOCC1 | 2.05% (inactive) |
| CC(=O)c1ccc(NC(=O)CCc2nnc3ccc(NCc4ccco4)nn23)cc1 | 40.6% (active) |
| Cc1ccc(CCN2CC(C(=O)NCCc3ccccc3)CC2=O)cc1 (configuration not stated) | 20.4% (inactive) |
| CC(=O)Nc1ccc(N2C(=O)CC(Sc3nccc(C)n3)C2=O)cc1 (configuration not stated) | -0.348% (inactive) |
| COc1ccc([N+](=O)[O-])cc1NC(=O)C(C)OC(=O)C1c2ccccc2Oc2ccccc21 (configuration not stated) | -1.06% (inactive) |
| C=CCOc1cccc(C2NC(=O)c3ccccc3O2)c1 (configuration not stated) | 11.8% (inactive) |
| O=C(Cn1nc(Cc2cccnc2)c2ccccc2c1=O)NCC1COc2ccccc2O1 (configuration not stated) | -4.83% (inactive) |
| CC(=O)N1CCC(C(=O)Nc2nc(-c3ccccc3)ns2)CC1 | 0.624% (inactive) |
| CN(c1cccc(NC(=O)Nc2ccc(Cl)cc2)c1)S(C)(=O)=O | 36.6% (active) |
| Cc1ccc(CNC(=O)c2c(-c3ccccc3)noc2C)cc1 | -2.32% (inactive) |
| Cc1cccc(OCC(=O)NC2CC(C)(C)NC(C)(C)C2)c1 | -1.93% (inactive) |

| SMILES | max response |
| --- | --- |
| O=S(=O)(c1ccc(Br)cc1)c1nc(-c2ccccc2)oc1N1CCOCC1 | 4.42% (inactive) |
| CC(Oc1ccc(-c2ccccc2)c(F)c1)c1ccn(S(=O)(=O)c2cccc3ccccc23)n1 (configuration not stated) | -1.64% (inactive) |
| Clc1ccc(-c2cc(-c3ccccn3)on2)c(Cl)c1 | 29.5% (active) |
| Cc1[nH]c(C)c(S(=O)(=O)N2CCN(c3cccc(C(F)(F)F)c3)CC2)c1C(=O)N1CCCCC1 | 0.664% (inactive) |
| O=C1C(=O)N(CCCN2CCOCC2)C(c2ccc([N+](=O)[O-])cc2)/C1=C(\O)c1ccc2c(c1)OCCO2 (configuration not stated) | 13.6% (inactive) |
| CC(C)Cn1c(N2CCN(C(=O)/C=C/c3ccccc3)CC2)nc2ccccc21 | 3.07% (inactive) |
| CN1CCN(/N=C/c2ccc(-c3ccc([N+](=O)[O-])cc3)o2)CC1 | 31.4% (active) |
| Brc1ccc(-c2csc(N/N=C/c3cccnc3)n2)cc1 | 19.4% (active) |
| CC(=NCc1ccc2c(c1)OCO2)c1c(O)[nH]c(=O)[nH]c1=O | -1.94% (inactive) |
| CC(=O)Nc1ccc(NC(=O)c2sc3nc4c(c(-c5ccc(C)cc5)c3c2N)CCC4)cc1 | 0.359% (inactive) |
| CCOCC(=O)Nc1sc2c(c1C(=O)OCC)CCCC2 | -2.31% (inactive) |
| CN(C)CCCNC(=O)c1cc(C(=O)Cc2ccc(Cl)cc2)c[nH]1 | 0.733% (inactive) |
| O=C(COC(=O)c1cccs1)Nc1ccccc1Cl | -1.99% (inactive) |
| Cc1c(C(=O)N2CCCc3ccccc32)oc2ccccc12 | 18.8% (active) |
| CCN(CC(=O)NCC(=O)Nc1cccc(C)c1C)Cc1ccccc1 | -0.652% (inactive) |
| CCOC(=O)c1c(-c2ccccc2)oc2cc(Br)c(O)cc12 | -1.41% (inactive) |
| c1ccc(-n2nc3ccccc3n2)cc1 | 10.4% (inactive) |
| Cc1c(NC(=O)Nc2cccc([N+](=O)[O-])c2)c(=O)n(-c2ccccc2)n1C | 3.26% (inactive) |
| COc1ccc(NC(=O)c2sc(N3CCOCC3)nc2-c2ccccc2)c(OC)c1 | -2.89% (inactive) |
| N=c1oc2ccccc2cc1C(=O)N/N=C/c1ccccc1 | 46.7% (active) |
| CCC(=O)Nc1ccc2nc(C)n(Cc3ccccc3Cl)c(=O)c2c1 | -0.377% (inactive) |
| Cc1ccc(C)c(NC(=O)C(OC(=O)c2ccc(C)s2)c2ccccc2)c1 (configuration not stated) | 6.66% (inactive) |
| COc1ccc(NC(=O)c2cc(-c3ccc(C)cc3)on2)cc1 | 2.42% (inactive) |

| SMILES | max response |
| --- | --- |
| O=C(Nc1cccc(F)c1)NC1CCCCCCC1 | 52.8% (active) |
| CC(NC(=O)Cn1cc(C(F)(F)F)cc(Cl)c1=O)c1ccccc1 (configuration not stated) | 11.8% (inactive) |
| COc1ccc(S(=O)(=O)Nc2ccc3oc(C)c(C(C)=O)c3c2)cc1 | -0.324% (inactive) |
| CC1=NN(C(N)=S)C(=O)C1N=Nc1cc(Cl)ccc1Cl (configuration not stated) | 4.61% (inactive) |
| COc1cccc(CNC(=O)COc2cc(O)c3c(c2)OC(C)(C)CC3=O)c1 | 6.81% (inactive) |
| O=C1CSC(=S)N1c1ccc(O)cc1 | 0.99% (inactive) |
| O=C(COc1ncnc2c(Cl)cc(Cl)cc12)N1CCN(S(=O)(=O)c2ccccc2)CC1 | 4.8% (inactive) |
| COc1cc(OC)c(OC)cc1CN1CCN(C(=O)c2cccc3ccccc23)CC1 | -0.856% (inactive) |
| O=C(CN1CCN(c2ccc(Cl)cc2)CC1)N1CCCC1 | 6.76% (inactive) |
| CCn1c(SCC(=O)Nc2ccc3c(c2)OCCO3)nnc1C(C)C | -1.89% (inactive) |
| Cc1cccc(C(=O)N2CCC(c3nc4ccccc4s3)CC2)c1 | -3.16% (inactive) |
| CCN1CCN(CC(=O)Nc2sc3c(c2C#N)CCC3)CC1 | 1.34% (inactive) |
| CCOc1ccc(N(C)Cc2cc(=O)oc3ccc(OC)cc23)cc1 | -1.56% (inactive) |
| Cc1ccc(C(=O)CSc2nnc(Cn3nnc4ccccc43)n2C)cc1 | -0.925% (inactive) |
| O=C(NC1CCCC1)C1CC(=O)N(c2ccc(F)cc2)C1 (configuration not stated) | -4.78% (inactive) |
| CCCNC(=O)C(=O)Nc1cc2c3c(c1)CCC(=O)N3CCC2 | -6.21% (inactive) |
| O=C(c1ccccc1)N1CCN(C(=O)c2cc3nc(-c4ccccc4)cc(C(F)(F)F)n3n2)CC1 | -1.97% (inactive) |
| COc1cccc(N(C(=O)CNC(=O)c2ccco2)C(C(=O)NC2CCCCC2)c2cccnc2)c1 (configuration not stated) | -2.98% (inactive) |
| COc1ccc(OCc2n[nH]c(=S)n2N)cc1 | 5.41% (inactive) |
| Cc1ccc2nc(N(CCN(C)C)C(=O)C3=COCCO3)sc2c1 | 30.5% (active) |
| Cc1ccc(S(=O)(=O)CC(=O)NC(C)c2ccccc2)cc1 (configuration not stated) | -0.898% (inactive) |
| CC(=O)Nc1ccc(C(=O)C(Cc2ccccc2)N(C)C)cc1 (configuration not stated) | 9.54% (inactive) |
| O=[N+]([O-])c1cccc(/C=N/Nc2ncc(Br)cn2)c1 | 29.2% (active) |

| SMILES | max response |
| --- | --- |
| Cc1ccc(N2C(=O)C3CC3C2=O)cc1 (configuration not stated) | -6.06% (inactive) |
| Cc1ccc(-c2csc(NNC(=O)c3ccccc3)n2)cc1 | -2.93% (inactive) |
| COc1cccc(CC(=O)Nc2ccc(-c3csc(C)n3)cc2)c1 | 15.4% (inactive) |
| COc1ccc(OCC(=O)Nc2nnc(-c3ccco3)s2)cc1 | -4.11% (inactive) |
| CC1Cc2ccccc2N1C(=O)CSc1nc2ccccc2o1 (configuration not stated) | 42.4% (active) |
| Nc1nc(Nc2ccccc2)nc(NCCO)c1[N+](=O)[O-] | 0.849% (inactive) |
| OCCNCCOc1ccc(Cl)c(Cl)c1 | -2.06% (inactive) |
| CCCCSc1nc2ccccc2[nH]1 | 30.4% (active) |
| N/C(=N\OC(=O)CCC1CCCCC1)c1ccccn1 | 38.6% (active) |
| O=C(Cc1ccccc1)NCc1ccc(F)cc1 | 42.5% (active) |
| Nc1cc(N)nc(SCc2cccc(F)c2)n1 | 45.9% (active) |
| COc1ccc(-n2cnnc2SCC(=O)Nc2cccc([N+](=O)[O-])c2)cc1 | -4.87% (inactive) |
| Cc1ccc(NC(=O)Cn2cccc2C2=NC(c3ccccc3)CO2)c(C)c1 (configuration not stated) | -4.36% (inactive) |
| Cc1nn(Cc2ccccc2)c(C)c1NS(=O)(=O)c1ccccc1 | 5.29% (inactive) |
| CCc1ccccc1NC(=O)CN(C)S(=O)(=O)c1ccc2c(c1)c(=O)n(C)c(=O)n2C | -5.59% (inactive) |
| CCC(C)[C@H](NC(=O)N1c2ccccc2NC(=O)[C@@H]1C(C)C)C(=O)N[C@@H](Cc1ccccc1)C(=O)O (some centres not stated) | 1.02% (inactive) |
| Cc1ccc(/C=N/NC(=S)NC2CCCCC2)o1 | 24.4% (active) |
| CN(CCNC(=O)c1cc2c(-c3ccccc3F)nn(C)c2s1)C1CCCCC1 | -2.34% (inactive) |
| CN(CC(=O)Nc1cccc(F)c1)CC(=O)Nc1cccc([N+](=O)[O-])c1 | 13.6% (inactive) |
| CCc1n[nH]c(=S)n1/N=C/c1c[nH]c2ccc(Br)cc12 | -1.29% (inactive) |
| Cc1cccc(C)c1OCCN1CCOCC1 | 0.405% (inactive) |
| CC(C)c1ccc(OCC(=O)N2CCCN(C)CC2)cc1 | 14.8% (inactive) |
| CC1CCc2c(nc3ncnn3c2Nc2ccc(OC(F)(F)F)cc2)C1 (configuration not stated) | 0.841% (inactive) |
